Most compounds without a hit are left out; they make up all but 1.3% or so of the library.
GALR2 blocker: antagonists of human galanin receptor 2 (GALR2). O43603. inhibition, % at 4 µM. 0.39% of 140,000 active. GALR2-expressing cells, antagonist mode; in the data active = inhibition above about 27%;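 note: cells stimulated with galanin 1-16 at roughly its EC80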
Target sequence (O43603 whole entry, looked up): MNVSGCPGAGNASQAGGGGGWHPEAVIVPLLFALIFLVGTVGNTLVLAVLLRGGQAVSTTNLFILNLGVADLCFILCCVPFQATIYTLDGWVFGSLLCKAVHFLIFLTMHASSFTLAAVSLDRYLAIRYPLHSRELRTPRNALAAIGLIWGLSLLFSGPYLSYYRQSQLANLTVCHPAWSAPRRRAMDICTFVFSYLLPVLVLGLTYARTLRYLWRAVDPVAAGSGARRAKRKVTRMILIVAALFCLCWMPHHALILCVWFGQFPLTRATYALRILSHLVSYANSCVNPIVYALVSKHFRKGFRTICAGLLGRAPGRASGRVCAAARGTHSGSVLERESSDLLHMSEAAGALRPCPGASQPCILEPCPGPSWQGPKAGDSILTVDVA
S1P2 ag: S1P2 (human) receptor agonism; O95136; S1P2-expressing cell line, agonist reporter read-out; activation, % at 4.5 µM; 0.46% of 97,000 active; in the data active = activation above about 16%
Target sequence (O95136 whole entry, looked up): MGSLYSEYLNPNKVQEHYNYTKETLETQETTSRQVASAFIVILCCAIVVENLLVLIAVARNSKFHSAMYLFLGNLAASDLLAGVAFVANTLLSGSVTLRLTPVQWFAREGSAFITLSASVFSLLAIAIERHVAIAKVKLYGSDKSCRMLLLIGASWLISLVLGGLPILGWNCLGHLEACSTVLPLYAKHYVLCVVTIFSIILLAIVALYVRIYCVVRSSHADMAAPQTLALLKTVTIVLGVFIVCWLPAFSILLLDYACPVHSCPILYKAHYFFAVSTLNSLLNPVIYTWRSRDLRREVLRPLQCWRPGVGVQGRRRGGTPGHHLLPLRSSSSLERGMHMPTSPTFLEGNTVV
F-actin modifier: modifiers of cytoskeleton assembly; HUVEC TNFa F-actin phalloidin imaging, high content; inhibition, % at 2 µM; 0.18% of 91,000 active; AID 836;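 active = inhibition above the batch mean plus 3 SD and confirmed as a hit by visual image inspection, cut at about 30% in these data, passing the limit was not always enough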
S1P2 antag: S1P2 (human) receptor antagonism; inhibition, % at 5 µM; cell-based S1P2 antagonist assay, inhibition at 5 uM; AID 736; 0.21% of 97,000 active; in the data active = inhibition above about 45%;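 note: CRE beta-lactamase reporter cells expressing human S1P2 stimulated with S1P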
GALR2 agonist: activates the human galanin receptor 2 | AID 803 | GALR2-expressing cells, agonist activation read-out | activation, % (no concentration beside the values) | O43603 | 0.48% of 140,000 active; in the data active = activation above about 5%, passing the limit was not always enough
GALR2 ag confirm: confirmation of human galanin receptor 2 (GALR2) agonists | GALR2-expressing cells, agonist activation | 10% of 460 active | shares compounds with GALR2 agonist | activation, % at 5.6 µM; in the data active = activation above about 8.4%
BLA act counter: counter-screen for GALR2 agonists: beta-lactamase reporter activators. shares compounds with GALR2 agonist. CHO NFAT-bla reporter, beta-lactamase FRET activation. activation, % at 5.6 µM. 10% of 460 active;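 active = activation above the screen-wide mean activation plus 3 SD, cut at about 8% in these data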
Each line names hits and unclear results; the compound was inactive in the other large screens (follow-up assays come after a bar, where shown).

O=C(CCC(=O)N/N=C/c1ccccc1O)NCc1ccccc1	none (no result: S1P2 ag, F-actin modifier, S1P2 antag)
O=C(O)C(O)Cc1c[nH]c2ccccc12 (stereo unspecified)	none (no result: S1P2 ag, F-actin modifier, S1P2 antag)
Cc1ccc(OCC(=O)N/N=C\c2ccncc2)c(C)c1	none (no result: S1P2 ag, F-actin modifier, S1P2 antag)
COC(=O)/C(=C/Nc1ccc(O)cc1)[N+](=O)[O-]	none (no result: F-actin modifier) | GALR2 ag confirm inactive | BLA act counter inactive
Cc1cc(C)c(-c2c(O)c3cnn(-c4ccccc4)c3[nH]c2=O)c(C)c1	GALR2 agonist 34.2 (no result: S1P2 ag, F-actin modifier, S1P2 antag) | GALR2 ag confirm inactive | BLA act counter inactive
Cc1ccc2[nH]c(=O)c(COC(=O)c3cccs3)cc2c1	none (no result: S1P2 ag, F-actin modifier, S1P2 antag)
O=C(CC1Nc2ccccc2NC1=O)Nc1cc(Cl)cc(Cl)c1 (stereo unspecified)	GALR2 agonist 12.9 (no result: F-actin modifier) | GALR2 ag confirm 12.1 | BLA act counter 9.9
Cc1cc(C)cc(NC(=O)CN2CCCN(S(=O)(=O)c3ccc(Br)s3)CC2)c1	none (no result: F-actin modifier)
C(=C\c1ccco1)/C1=NN(c2ccccc2)C(c2ccco2)C1 (stereo unspecified)	GALR2 agonist 72.3 (no result: S1P2 ag, F-actin modifier, S1P2 antag) | GALR2 ag confirm 27.4 | BLA act counter 38.8
Cc1c(C(=O)O)cccc1-c1ccc(/C=N/Nc2ccc(Br)cc2)o1	none (no result: S1P2 ag, F-actin modifier, S1P2 antag)
CCOC(=O)N1CCN(C(=O)C2CCN(S(=O)(=O)c3c(C)cc(C)cc3C)CC2)CC1	GALR2 agonist 18 (no result: F-actin modifier) | GALR2 ag confirm inactive | BLA act counter inactive
N#Cc1c(-c2ccccc2)cc(-c2ccco2)c(C#N)c1N	none | GALR2 ag confirm inactive | BLA act counter 10.7
COc1ccc(NS(=O)(=O)c2c(F)cc(F)c(Cl)c2F)cc1S(=O)(=O)N1CCCCC1	none (no result: S1P2 ag, F-actin modifier, S1P2 antag)
CCOC(=O)c1ccc2[nH]c(C)c(CCC(C)=O)c(=O)c2c1	none
Cc1ccc(NC(=O)CN2CCCN(S(=O)(=O)c3ccc(Br)s3)CC2)cc1	none (no result: F-actin modifier) | GALR2 ag confirm inactive | BLA act counter inactive
CC(C)(C)NC(=O)/C(=C\C=C\c1ccccc1)NC(=O)c1ccc([N+](=O)[O-])cc1	none (no result: S1P2 ag, F-actin modifier, S1P2 antag)
Cc1cccc(NC(=O)CSc2ncnc3c2oc2ccccc23)c1	none
O=C(CC1NC(=O)NC1=O)Nc1ccc(Cl)cc1 (stereo unspecified)	none
COc1ccc(NC(=O)CSc2nc(N)c(C#N)cc2C#N)cc1	none
CCOc1ccc(C(=O)/C=C/c2cn(CN3CCN(C)CC3)c3ccccc23)cc1	GALR2 agonist 12.0 | GALR2 ag confirm inactive | BLA act counter inactive
COc1ccc(C(=O)/C=C/c2cn(CN3CCN(C)CC3)c3ccccc23)cc1	none
O=C(NCC(=O)N1CCCC1C(=O)O)OC1CCCCC1 (stereo unspecified)	none (no result: F-actin modifier)
Cc1c(C(=O)OCC(=O)c2c(N)n(CC(C)C)c(=O)n(C)c2=O)oc2ccccc12	none
Cc1ccc(NC(=O)/C(=C/c2ccco2)c2ccccc2)c(C)c1	GALR2 agonist 91 (no result: F-actin modifier) | GALR2 ag confirm inactive | BLA act counter inactive
N#CCCn1c(SCC(=O)Nc2ccc(N3CCOCC3)cc2)nc2ccccc21	none (no result: S1P2 ag, F-actin modifier, S1P2 antag)
COc1ccccc1-c1cc(C(F)(F)F)nc(S(=O)(=O)CCCC(=O)O)n1	none (no result: F-actin modifier)
CC(C)Cn1c(-c2ccc(Cl)cc2)cnc1SCC(=O)N1CCOCC1	GALR2 agonist 20.9 | GALR2 ag confirm inactive | BLA act counter inactive
Cc1ccc(C(=O)c2coc3cc([N+](=O)[O-])c(O)c([N+](=O)[O-])c23)cc1	none (no result: S1P2 ag, F-actin modifier, S1P2 antag)
COc1ccc(C(C)=O)cc1CSc1nncn1-c1ccccc1	none (no result: S1P2 ag, F-actin modifier, S1P2 antag)
COC(=O)COC(=O)c1ccc(-n2nnnc2SC)cc1	none
COc1ccccc1NC(=O)c1c(Nc2ccccc2F)sc(C(=O)Nc2cccc(Cl)c2)c1N	none (no result: S1P2 ag, F-actin modifier, S1P2 antag)
COc1ccccc1-c1cc(C(F)(F)F)nc(S(=O)(=O)CCCC(=O)N2CCOCC2)n1	none | GALR2 ag confirm inactive | BLA act counter inactive
CCOC(=O)c1c(C#N)c(SCC(=O)Nc2ccc(OC)cc2)nc2c1CN(CC)CC2	GALR2 agonist 67 | GALR2 ag confirm inactive | BLA act counter inactive
Cc1cc(Nc2ccc3c(c2)OCCO3)c2cc(Cl)ccc2n1	none (no result: S1P2 ag, F-actin modifier, S1P2 antag)
N=c1c(-c2nc3ccccc3[nH]2)cc(C(=O)c2ccco2)nn1-c1ccccc1	none (no result: S1P2 ag, F-actin modifier, S1P2 antag)
CC(C)(C)c1cc(CCC(=O)NNC(=S)NC(=O)c2ccccc2)cc(C(C)(C)C)c1O	GALR2 agonist 35.3 (no result: S1P2 ag, F-actin modifier, S1P2 antag) | GALR2 ag confirm 37.2 | BLA act counter 29.2
COc1ccc(CN2C(=S)NC(C)(C)CC2(C)O)cc1 (stereo unspecified)	none (no result: S1P2 ag, F-actin modifier, S1P2 antag)
CCN(CC)S(=O)(=O)c1ccc(-c2nnc(SCC(C)=O)o2)cc1	none (no result: F-actin modifier) | GALR2 ag confirm inactive | BLA act counter inactive
COc1ccc(NC(=O)c2cccc(F)c2)cc1Cl	none
CC1CN(CC(=O)c2c(N)n(Cc3ccccc3)c(=O)n(C)c2=O)CC(C)O1 (stereo unspecified)	GALR2 agonist 44 | GALR2 ag confirm inactive | BLA act counter inactive
CCOC(=O)c1c(NC(=O)C2=C(C)NC(=S)NC2c2ccc(CC)cc2)sc(C)c1C (stereo unspecified)	GALR2 agonist 9.5 (no result: S1P2 ag, F-actin modifier, S1P2 antag) | GALR2 ag confirm inactive | BLA act counter inactive
CCOC(=O)c1sc(Nc2ccccc2)nc1C	none
CC(C)(C)C(=O)NC(=S)Nc1cc(C(F)(F)F)ccc1N1CCOCC1	none | GALR2 ag confirm inactive | BLA act counter inactive
Cc1cc(Br)ccc1OCCCCN1CCC(C)CC1	none (no result: S1P2 ag, F-actin modifier, S1P2 antag)
Cc1ccc(S(=O)(=O)N2CCN(C(=O)COc3ccc(NC(=O)c4ccco4)cc3)CC2)cc1	GALR2 agonist 13 | GALR2 ag confirm inactive | BLA act counter inactive
CCCCN1C(=O)C(O)=C(C(C)=O)C1c1ccccc1 (stereo unspecified)	GALR2 agonist 172 (no result: F-actin modifier) | GALR2 ag confirm inactive | BLA act counter inactive
COc1ccccc1N1CCN(C(CNS(=O)(=O)c2ccccc2)c2cccnc2)CC1 (stereo unspecified)	none | GALR2 ag confirm inactive | BLA act counter inactive
O=C(c1ccco1)N1CCN(C(=O)c2cc3c(=O)oc4ccccc4c3s2)CC1	GALR2 agonist 30 | GALR2 ag confirm inactive | BLA act counter inactive
Cn1c(=O)[nH]c(=O)c2c1nc(N1CCNCC1)n2Cc1cccc2ccccc12	GALR2 agonist 15 | GALR2 ag confirm inactive | BLA act counter inactive
Cc1cc(=O)oc2c3c4c(cc12)OCCN4CCC3	GALR2 agonist 15 | GALR2 ag confirm inactive | BLA act counter inactive
CN1C2CCC1/C(=C\c1ccccc1)C(=O)/C2=C\c1ccccc1	none
CC1CCc2cc(F)cc3c(O)c(C(=O)NCc4ccco4)c(=O)n1c23 (stereo unspecified)	GALR2 agonist 9.5 | GALR2 ag confirm inactive | BLA act counter inactive
Cc1cc2c(cc1C)C(c1ccccc1Br)CC(=O)N2 (stereo unspecified)	GALR2 agonist 21 (no result: S1P2 ag, F-actin modifier, S1P2 antag) | GALR2 ag confirm inactive | BLA act counter inactive
Cc1cc(C)cc(-n2nnnc2SCC(=O)Nc2nc(-c3ccc(F)cc3)cs2)c1	none
CC(Cc1cccs1)NC(=O)Nc1cccc(Cl)c1 (stereo unspecified)	none (no result: F-actin modifier)
COc1ccc(C2CC(c3cccs3)=NN2c2ccc(C=O)cc2)cc1 (stereo unspecified)	GALR2 agonist 28.6 (no result: S1P2 ag, F-actin modifier, S1P2 antag) | GALR2 ag confirm 14.7 | BLA act counter 31.6
CCSc1nnc(-c2cccnc2)n1-c1ccc(C)c(Cl)c1	none | GALR2 ag confirm inactive | BLA act counter inactive

Source: PubChem BioAssay (several laboratories)
